Assay [1] is described as follows: qHTS assay for small molecule agonists of the p53 signaling pathway (AID 651631; calls by dose curve; also: nearly all actives have a fitted effect of over 15% in size). The procedure, abridged:
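Quantitative high-throughput format: 4,000 p53RE-bla HCT-116 cells/well, 5 h pre-incubation, 16 h compound exposure at 37 °C, 2 h room-temperature substrate step, fluorescence intensity measured.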
Background: In qHTS, concentration-response curves come from the screen itself.

Assay [2] can be described thus: qHTS assay for small molecules that induce genotoxicity in human embryonic kidney cells expressing luciferase-tagged ATAD5 (AID 651632). Also: nearly all actives have a fitted effect of over 15% in size. The procedure, abridged:
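ATAD5-luc HEK293T, 2,000 cells/well; cpd or DMSO pin-transferred; 16 hr, 37C/5% CO2; Amplite 30 min RT; luminescence.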

Assay [3] in a line: qHTS assay for small molecule agonists of the p53 signaling pathway - cell viability (AID 651633; calls by dose curve;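 also: p53RE-bla HCT reporter cells with a stable beta-lactamase p53 reporter; series mostly up to about 83 µM; nearly all actives have a fitted effect of over 30% in size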). The method in brief: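 p53RE-bla cells, seeded at 4,000 per well and rested 5 h at 37 C/5% CO2, received compounds in DMSO for 16 h at 37 C. CellTiter-Glo was then added, and luminescence was read after 30 min at room temperature to gauge cytotoxicity.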
Assay [4] in a line: qHTS assay for small molecule disruptors of the mitochondrial membrane potential - cell viability (AID 720634; calls by dose curve;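 also: human HepG2 liver cancer cells; series mostly up to about 83 µM; nearly all actives have a fitted effect of over 20% in size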). The method in brief: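 Cells: HepG2, 2,000/well, attached overnight. Compound 1 hr, 37 C/5% CO2. +m-MPI dye, +CellTiter-Glo 30 min RT. Readout: luminescence (ATP).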
A short description of assay [5]: qHTS assay for small molecule disruptors of the mitochondrial membrane potential (AID 720635). Also: potency is read from the fitted curve at half-maximal effect. The procedure, abridged:
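HepG2 cells (2,000/well) attached overnight at 37C, then took compound for 1 hr at 37C, 5% CO2. Mito-MPS dye was added for 30 min; fluorescence was read at 490/535 nm (monomers) and 540/590 nm (aggregates).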

Assay [6] can be described thus: qHTS assay to test for compound auto fluorescence at 590 nm (red) in HepG2 cells (AID 720674). The procedure, abridged: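 Intrinsic compound fluorescence in the red window (Ex/Em 540/590 nm) is measured in attached HepG2 cells exposed for 1 hr, DMSO vehicle as baseline, benchmarked to Rose Bengal sodium.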
The nature of assay [7]: qHTS assay to test for compound auto fluorescence at 535 nm (green) in HepG2 cells (AID 720675).
A short description of assay [8]: qHTS assay to test for compound auto fluorescence at 460 nm (blue) in HEK293 cells (AID 720678). The method in brief:
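Cells were seeded and left to adhere for 4-5 hr at 37C. Compounds were then pin-transferred. After an overnight incubation at 37C under 5% CO2, intrinsic fluorescence at 405/460 nm was measured and referenced to triamterene.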

The nature of assay [9]: qHTS assay to test for compound auto fluorescence at 590 nm (red) in HEK293 cells (AID 720679). The procedure, abridged:
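Each well held 2,000 HEK293 cells in medium containing 10% dialyzed FBS. Following 4-5 hr attachment at 37C, 23 nL test compound or DMSO was added; plates sat overnight, and red fluorescence (540/590nm) was recorded.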

The nature of assay [10]: qHTS assay to test for compound auto fluorescence at 535 nm (green) in HEK293 cells (AID 720680).
Assay [11] in a line: qHTS assay to test for compound auto fluorescence at 460 nm (blue) in HEK293 cell free culture (AID 720681). The method in brief:
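Test compounds were pinned into cell-free culture medium (DMEM with 10% FBS) and fluorescence was read directly at Ex/Em 405/460 nm. Signals were expressed as fluorescence equivalents of triamterene, with DMSO vehicle as control.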

Assay [12] can be described thus: qHTS assay to test for compound auto fluorescence at 535 nm (green) in HEK293 cell free culture (AID 720682). The procedure, abridged: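 Measurement is a direct plate read of green fluorescence (485 nm in, 535 nm out) after compound addition to serum-supplemented DMEM lacking cells, with fluorescein used to express intensities.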
The nature of assay [13]: qHTS assay to test for compound auto fluorescence at 590 nm (red) in HEK293 cell free culture (AID 720683). The method in brief: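 Tox21 10K library compounds were pinned into cell-free DMEM with 10% FBS and fluorescence was read at excitation 540 nm. Activity is expressed as Rose Bengal sodium equivalency.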
Assay [14] is described as follows: qHTS assay to test for compound auto fluorescence at 590 nm (red) in HepG2 cell free culture (AID 720684). The method in brief: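 Red fluorescence (540 nm excitation, 590 nm emission) was measured after compound transfer into cell-free MEM supplemented with 10% FBS. Values are equivalencies against Rose Bengal sodium.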
The nature of assay [15]: qHTS assay to test for compound auto fluorescence at 535 nm (green) in HepG2 cell free culture (AID 720686).
Assay [16] can be described thus: qHTS assay to test for compound auto fluorescence at 460 nm (blue) in HepG2 cells (AID 720687). The procedure, abridged: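 Cells (2,000/well in MEM with 10% FBS) attached overnight at 37 C, then were exposed to compound or DMSO for 1 hr at 37 C, 5% CO2. Fluorescence read at Ex/Em 405/460 nm, expressed as triamterene-equivalent signal.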
The target of assay [17] is Glucocorticoid receptor (Homo sapiens) (UniProt P04150). Briefly: qHTS assay to identify small molecule agonists of the glucocorticoid receptor (GR) signaling pathway (AID 720691; active = well fitted activation curve with a large enough effect in the signal ratio in the repeat runs, not every such curve was filed as active; the % refers to the signal ratio). The method in brief:
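Fluorescence intensity from LiveBLAzer B/G FRET substrate (2 h, room temperature) reports beta-lactamase expression driven by the glucocorticoid response element in GR-bla HeLa cells after 18 h compound exposure at 37 C.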

Assay [18] in a line: qHTS assay for small molecules that induce genotoxicity in human embryonic kidney cells expressing luciferase-tagged ATAD5 - cell viability (AID 651634; calls by dose curve; also: nearly all actives have a fitted effect of over 25% in size). The method in brief: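 Fluorescence from CellTiter-Fluor, reporting protease activity within live cells, served as the viability read-out. HEK293T cells carrying luciferase-tagged ATAD5 had been treated with compound for 15.5 hr at 37C.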

Assay [19] in a line: qHTS assay to test for compound auto fluorescence at 460 nm (blue) in HepG2 cell free culture (AID 720685). The procedure, abridged: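 Compound (23 nL) or DMSO pinned into cell-free MEM with 10% FBS; blue fluorescence read at 405/460 nm excitation/emission, expressed as auto-fluorescence equivalency to triamterene.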
In assay [20] the target is Glucocorticoid receptor (Homo sapiens) (UniProt P04150). As to the kind of experiment: qHTS assay to identify small molecule antagonists of the glucocorticoid receptor (GR) signaling pathway (AID 720692; active = well fitted inhibition curve with a large enough effect in the signal ratio in the repeat runs, not every such curve was filed as active; the % refers to the signal ratio). The procedure, abridged:
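HeLa GR-bla cells; cmpd + dex 5 nM final, 18 h 37 C; LiveBLAzer B/G FRET substrate 2 h RT; fluorescence intensity read. Antagonist mode, qHTS.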

Values joined by “and” are separate entries in the source; they are usually repeats but may differ in a detail not shown here. Equal entries are not always repeated. Values without a mark were called inactive. Results filed as inconclusive are left out. Active and inactive are the calls of the source. Unless noted, calls follow the shape of the dose curve; as a rule, active = well fitted curve in the direction sought with a large enough effect in the repeat runs; inconclusive = weak or mixed curves; inactive = no such curve, though single readings can be large; an effect the other way counts as inactive or inconclusive.

Chain of Glucocorticoid receptor (Homo sapiens) (P04150 whole entry, looked up): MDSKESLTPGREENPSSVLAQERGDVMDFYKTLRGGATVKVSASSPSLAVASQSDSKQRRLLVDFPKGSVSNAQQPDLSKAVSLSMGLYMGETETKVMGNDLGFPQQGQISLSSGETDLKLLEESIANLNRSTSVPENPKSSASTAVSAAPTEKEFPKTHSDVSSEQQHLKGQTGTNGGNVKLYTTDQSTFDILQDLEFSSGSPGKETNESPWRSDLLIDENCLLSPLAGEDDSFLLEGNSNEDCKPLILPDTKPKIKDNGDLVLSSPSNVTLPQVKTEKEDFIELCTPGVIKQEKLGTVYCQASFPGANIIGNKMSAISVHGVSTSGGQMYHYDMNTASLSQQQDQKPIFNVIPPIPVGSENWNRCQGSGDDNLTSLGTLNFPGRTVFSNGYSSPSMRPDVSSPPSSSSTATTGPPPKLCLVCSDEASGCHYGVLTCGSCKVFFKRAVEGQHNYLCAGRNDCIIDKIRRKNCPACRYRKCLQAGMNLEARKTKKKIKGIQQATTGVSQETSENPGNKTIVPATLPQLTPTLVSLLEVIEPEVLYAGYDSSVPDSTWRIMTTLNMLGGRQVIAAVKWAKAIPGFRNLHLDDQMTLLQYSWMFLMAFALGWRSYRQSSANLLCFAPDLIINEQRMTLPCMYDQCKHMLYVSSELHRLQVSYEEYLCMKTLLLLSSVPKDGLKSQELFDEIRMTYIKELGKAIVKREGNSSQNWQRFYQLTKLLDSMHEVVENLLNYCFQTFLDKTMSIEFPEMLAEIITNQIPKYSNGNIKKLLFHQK

Turning to `O=C(NCO)NCO`, the Potency entry in assay [1], in assay [2], in assay [3], in assay [4] and in assay [5] was “inactive” in each case. Also, the outcome in [6], in assay [7], in assay [8], in assay [9], in assay [10] and in [11] was inactive. In addition, the result in [12], in [13], in [14], in [15], in [16] and in assay [17] was inactive.
Turning to `N#CCBr`, the Potency entry in assay [1], in assay [2], in [3], in assay [18] and in [20] was “inactive” throughout. Moreover, the compound was called inactive in assay [6], in assay [7], in [8], in [9], in assay [10] and in assay [11]. In addition, the result in assay [13], in assay [14], in [19], in [16] and in assay [17] was inactive.
`O=C(O)c1ccc2[nH]cc(CCCCN3CC=C(c4ccccc4)CC3)c2c1`: the Potency entry in assay [1], in [2], in [3], in assay [18], in [5] and in assay [20] was “inactive” throughout. The call in [6], in assay [7], in assay [8], in [9], in assay [10] and in [11] was inactive. Moreover, the call in assay [12], in [13], in assay [14], in assay [19], in [15] and in assay [16] was inactive. Moreover, in assay [17], the call was inactive.
Regarding `CCN(CC)C(=O)[C@@H]1C=C2c3cccc4[nH]cc(c34)C[C@H]2N(C)C1`, the Potency entry in [1], in [2], in [3] and in [4] was “inactive” throughout. Also, the Potency in assay [5] is 8.98 µM (active) and 6.68 µM (active). Besides, the compound was classed as inactive in assay [6], in [7], in [9], in [11], in [12] and in assay [13]. In addition, the call in assay [14], in [15], in assay [16] and in assay [17] was inactive.
Turning to `ClC(Cl)C(Cl)Cl`, the Potency entry in assay [1], in assay [2], in [3], in [18] and in assay [20] was “inactive” in each case. Also, the compound was called inactive in [6], in [7], in assay [9], in [10], in assay [11] and in assay [12]. Besides, the compound was classed as inactive in assay [13], in [14], in [19], in [15], in assay [16] and in assay [17].
`CCCCN(CCCCO)N=O`: the Potency result in [1], in [2], in assay [3], in [18] and in assay [5] was “inactive” each time. Further, the compound was called inactive in assay [6], in [7], in assay [8], in assay [9], in assay [10] and in assay [11]. Further, the compound was called inactive in assay [12], in [13], in assay [14], in [19], in assay [15] and in assay [16]. Also, in assay [17], the result was inactive.
Regarding `O=C(CCN1CC1)OCC(CO)(COC(=O)CCN1CC1)COC(=O)CCN1CC1`, the Potency result in assay [1], in [2], in [3], in [18] and in [4] was “inactive” each time. Moreover, the call in assay [6], in [7], in assay [9], in assay [11], in assay [13] and in [14] was inactive. Besides, the compound was classed as inactive in [19], in assay [16] and in assay [17].
`COC(=O)c1c(C(F)F)nc(C(F)(F)F)c(C2=NCCS2)c1CC(C)C`: the Potency result in assay [1], in assay [2], in [3] and in [18] was “inactive” throughout. Moreover, the compound was classed as inactive in [6], in [7], in assay [8], in assay [9], in assay [10] and in assay [11]. Moreover, the result in [13], in assay [14], in assay [19], in [15] and in [16] was inactive.

These data come from PubChem BioAssay (Tox21).
